Data reported in PubChem BioAssay (NCI).
The panel holds about 83,000 compounds, 20% with a hit somewhere; the sample as a whole holds those more often.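 Growth was measured after 48 h exposure to one concentration of compound in 96-well plates. Values under 10 count as active.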 Activity calls are given as the source filed them.

Columns and labels:
Experiment in all cases: NCI-60 one-dose screen, 48 h (100 = growth as untreated, 0 = no growth, -100 = all killed)
Conditions in all cases: 10 µM unless noted
NCI-H23 lung = tested on: NCI-H23 lung
NCI-H226 lung = tested on: NCI-H226 lung
HOP-62 NSCLC = tested on: HOP-62 NSCLC
NCI-H460 lung = tested on: NCI-H460 lung
HOP-92 NSCLC = tested on: HOP-92 NSCLC
NCI-H522 lung = tested on: NCI-H522 lung
A549/ATCC NSCLC = tested on: A549/ATCC NSCLC
786-0 renal = tested on: 786-0 renal
COLO 205 colon = tested on: COLO 205 colon

Measured: growth

CCOC(=O)c1noc2c1CCc1c-2cn(Cc2ccc(OC)cc2)c1-c1cc(OC)c(OC)c(OC)c1
active: NCI-H460 lung 8.9% | NCI-H522 lung 3.83% | COLO 205 colon 1.98%
inactive: NCI-H23 lung 42.9% | NCI-H226 lung 40.8% | HOP-62 NSCLC 22.8% | HOP-92 NSCLC 63.4% | A549/ATCC NSCLC 43.5% | 786-0 renal 34.7%

COc1ccc(CNc2nc3ccccc3c3c(=O)c4ccccc4sc23)cc1OC
inactive: NCI-H23 lung 80.9% | NCI-H226 lung 75.6% | HOP-62 NSCLC 79.8% | NCI-H460 lung 63.3% | HOP-92 NSCLC 42.8% | NCI-H522 lung 77.4% | A549/ATCC NSCLC 61.6% | 786-0 renal 76.8% | COLO 205 colon 79.4%

COc1ccc(C(=O)NC(=O)Nc2ccc3c(c2)NC(=O)/C3=C\c2[nH]c(C)c(CCC(=O)O)c2C)c(F)c1
active: A549/ATCC NSCLC 7.84%
inactive: NCI-H23 lung 40.4% | NCI-H226 lung 45% | HOP-62 NSCLC 19.8% | NCI-H460 lung 17.1% | NCI-H522 lung 26.8% | 786-0 renal 31.2% | COLO 205 colon 37.5%

COc1ccccc1S(=O)(=O)Nc1ccc2c3c(cc(-c4cnn(C5CC5)c4)nc13)C(=O)N2C
inactive: NCI-H23 lung 67.5% | NCI-H226 lung 79.7% | HOP-62 NSCLC 50.7% | NCI-H460 lung 66.7% | HOP-92 NSCLC 40.7% | NCI-H522 lung 64.6% | A549/ATCC NSCLC 66.4% | 786-0 renal 68.2% | COLO 205 colon 39.2%

O=C(Nc1ccc(-n2cc(-c3ccncc3)c(-c3ccc(O)c(Cl)c3)n2)cc1)Nc1cc(C(F)(F)F)cc(C(F)(F)F)c1
active: HOP-92 NSCLC 2.56%
inactive: NCI-H23 lung 47.5% | NCI-H226 lung 87.8% | NCI-H460 lung 49.3% | NCI-H522 lung 79.5% | A549/ATCC NSCLC 53.6% | 786-0 renal 50.5% | COLO 205 colon 28.6%

C=C1C(=O)O[C@H]2[C@H]1CC/C(COC(=O)c1ccccc1)=C\CC[C@@]1(C)O[C@@H]21
active: NCI-H226 lung -37.2% | HOP-92 NSCLC -41.9% | NCI-H522 lung -77.7% | 786-0 renal -59.2% | COLO 205 colon -64.7%
inactive: NCI-H23 lung 45% | HOP-62 NSCLC 36.6% | NCI-H460 lung 38% | A549/ATCC NSCLC 23.3%

Cc1ccc2c(c1)Nc1ccc(C)cc1C2(C)C
inactive: NCI-H23 lung 94.9% | NCI-H226 lung 98.3% | HOP-62 NSCLC 78.9% | NCI-H460 lung 109% | HOP-92 NSCLC 81.1% | NCI-H522 lung 68% | A549/ATCC NSCLC 93.1% | 786-0 renal 84.7% | COLO 205 colon 84.3%

Cc1ccc(-c2cc(-c3nnc(SCC(=O)c4ccccc4)o3)c3ccccc3n2)cc1
inactive: NCI-H23 lung 97.1% | NCI-H226 lung 94.5% | HOP-62 NSCLC 108% | NCI-H460 lung 98.3% | HOP-92 NSCLC 96.6% | NCI-H522 lung 87.7% | A549/ATCC NSCLC 91.4% | 786-0 renal 92.8% | COLO 205 colon 111%

CC(C)C1(C(C)C)NC(=O)NC1=O
inactive: NCI-H23 lung 99.2% | NCI-H226 lung 102% | HOP-62 NSCLC 96.6% | NCI-H460 lung 99.9% | HOP-92 NSCLC 93.2% | NCI-H522 lung 94.8% | A549/ATCC NSCLC 101% | 786-0 renal 101% | COLO 205 colon 117%

COc1cc(C(=O)N2CCN(C(=O)c3cc(OC)c(OCc4ccccc4)cc3N)CC2)c(N)cc1OCc1ccccc1
inactive: NCI-H23 lung 86.8% | NCI-H226 lung 122% | HOP-62 NSCLC 108% | NCI-H460 lung 115% | HOP-92 NSCLC 86.1% | NCI-H522 lung 103% | A549/ATCC NSCLC 107% | 786-0 renal 104% | COLO 205 colon 115%
